Screens as filed in PubChem BioAssay.
Myeloid diff 2: promotes myeloid progenitor differentiation. ER-HoxA9 myeloid progenitors, lysozyme-GFP differentiation, flow cytometry. calls only at 10 µM. actives 1% (n = 360,000). AID 624256;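 active means normalized GFP-positive differentiation at or above the plate's own cutoff, the solvent-only control mean plus 3 SD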;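 further: cells exposed to compound for four days before flow analysis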
CendR NRP1 mod: NRP-1/CendR interaction modulation; O14786; FAM-RPARPAR peptide binding to NRP-1, fluorescence polarization; inhibition, % at 25 µM; actives 0.85% (n = 360,000);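 active means inhibition or corrected inhibition above about 18%, plus a signal ratio from 0.5 to 1.5, limit read from the data, passing the limit was not always enough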
CRFR2-BP antag: CRF-BP/CRF-R2 complex antagonism | HEK293 CRF-R2/CRF-BP, CRF-induced calcium fluorescence | AID 588475 | actives 0.59% (n = 350,000) | inhibition, % at 11.8 µM;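 active means inhibition of the ligand-induced calcium signal above about 50% at the single tested concentration, limit read from the data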
FAS-TE inh: inhibitors of human fatty acid synthase thioesterase domain; AID 602261; P49327; inhibition, % at 15 µM; actives 0.67% (n = 360,000); recombinant FAS-TE, OMFH fluorogenic substrate, fluorescence endpoint;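 active means compounds whose normalised, plate-corrected inhibition of enzyme fluorescence in the single-dose primary screen is 50% or more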;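 further: 0% = DMSO with enzyme and 100% = substrate without enzyme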
NadD block: inhibitors of Staphylococcus aureus NadD | purified NadD enzyme, colorimetric absorbance read-out | inhibition, % at 20 µM | actives 0.78% (n = 360,000); in the data active means inhibition above about 26%
NadD conf: confirmation of Staphylococcus aureus NadD inhibitors; shares compounds with NadD block; purified S. aureus NadD, colorimetric enzyme assay; inhibition, % at 20 µM; actives 13% (n = 2,000); AID 624309; in the data active means inhibition mostly above about 42%, no sharp cut-off; inactive means mostly below about 42%
The depositor's hits bear a star. The list is not random: actives were taken first. Their share in the collection is about 3.6%.

COc1cccc(Nc2nc(-c3sc(NC(=O)c4ccco4)nc3C)cs2)c1 was read as Myeloid diff 2 inactive, CendR NRP1 mod -29.7, CRFR2-BP antag -11.1, FAS-TE inh 6.4, NadD block 29.9* and NadD conf 41.9*.
CN1CCn2cnc(C(=O)Nc3ccc(Cl)cc3)c2C1=O was read as Myeloid diff 2 inactive, CendR NRP1 mod -4.6, CRFR2-BP antag 7.3, FAS-TE inh -5.1 and NadD block 3.9.
O=C(Nc1cccc(Cl)c1)c1nc[nH]c1C(=O)NCCCCNC(=O)c1[nH]cnc1C(=O)Nc1cccc(Cl)c1 was read as Myeloid diff 2 inactive, CendR NRP1 mod 11.3, CRFR2-BP antag 5.0, FAS-TE inh 1.2, NadD block 31.3* and NadD conf 4.6.
For COC(=O)c1ccc(N2C(c3cc(OC)cc(OC)c3)=Cc3ccc(-c4cccnc4)cc3C2CC(=O)C2CC2)cc1 (stereo not given) the results were Myeloid diff 2 inactive, CendR NRP1 mod 3.3, FAS-TE inh 27.9, NadD block 32.1* and NadD conf 22.4.
`CCCCCCn1c(N)c(C#N)c2ccc([N+](=O)[O-])cc2c1=O` gave Myeloid diff 2 inactive, CendR NRP1 mod -22.8, CRFR2-BP antag -1.8, FAS-TE inh -19.0 and NadD block -9.0.
`Cc1ccc(NC(=O)c2ccc(N/N=C/c3cccc(O)c3)c([N+](=O)[O-])c2)cc1` gave Myeloid diff 2 inactive, CendR NRP1 mod -25.5, CRFR2-BP antag -3.5, FAS-TE inh -0.2, NadD block 36.2* and NadD conf 6.2.
Screening CCCCC(=O)N(C)c1c(C)nc2ccc(C(=O)N3CCNC(=O)C3)cn12 returned Myeloid diff 2 inactive, CendR NRP1 mod 15.3, FAS-TE inh -7.4 and NadD block 1.5.
`COc1cc(Cl)c(C)cc1NC(=O)CSc1sc2c(O)cc(=O)[nH]c2c1C#N` gave Myeloid diff 2 inactive, CendR NRP1 mod -60.0, CRFR2-BP antag 14.1, FAS-TE inh 4.1, NadD block 41.7* and NadD conf 27.4.
`Nc1[nH]c(C(=O)c2ccccc2)c(-c2ccccc2Br)c1C(=O)NCCc1c[nH]c2ccccc12` gave Myeloid diff 2 inactive, CendR NRP1 mod -9.6, FAS-TE inh 23.2, NadD block 43.1* and NadD conf 27.6.
CC(C)C[C@H]1CN([C@@H](Cc2ccccc2)CN2CCC[C@H]2CN2C(=O)C(=O)NC[C@@H]2Cc2ccc(O)cc2)C(=O)C(=O)N1CC1CCCCCC1 was read as Myeloid diff 2 inactive, CendR NRP1 mod -17.3, FAS-TE inh 13.8, NadD block 36.4* and NadD conf 38.2.
Cc1ccc(Cn2c(C(C)Nc3nc(-c4ccc(F)cc4)cs3)nc3cc(Cl)c(Cl)cc32)cc1 (stereo not given) was read as Myeloid diff 2 inactive, CendR NRP1 mod -13.6, CRFR2-BP antag -27.4, FAS-TE inh 33.4, NadD block 50.0* and NadD conf 10.3.
Cc1ccc(-c2nn(-c3ccccc3)cc2/C=N/n2c(-c3ccncc3)n[nH]c2=S)cc1 was read as Myeloid diff 2 inactive, CendR NRP1 mod -4.6, CRFR2-BP antag -39.1, FAS-TE inh 3.5, NadD block 38.7* and NadD conf 3.3.
`Cc1cccc(NC(=O)NCc2ccc3c(c2)cc(C)n3C)c1` gave Myeloid diff 2 inactive, CendR NRP1 mod 13.6, CRFR2-BP antag 10.4, FAS-TE inh -5.6 and NadD block 23.0.
`CCOC(=O)C1CCCN(S(=O)(=O)c2ccc(S(=O)(=O)N(CC)CC)cc2)C1` (stereo not given) gave Myeloid diff 2 inactive, CendR NRP1 mod 1.0, CRFR2-BP antag 17.7, FAS-TE inh 13.0 and NadD block 2.3.
Screening O=C(Nc1ccc(N2CCCC2)cc1)c1cc(Cl)ccc1Cl returned Myeloid diff 2 active, CendR NRP1 mod -20.6, CRFR2-BP antag -14.7, FAS-TE inh -18.1, NadD block 52.4* and NadD conf 12.3.
`CC(C)(C)OC(=O)NC(=NCCCc1cn(CC(=O)N2CCN(C(=O)OC(C)(C)C)CC2)nn1)NC(=O)OC(C)(C)C` gave Myeloid diff 2 inactive, CendR NRP1 mod 8.5, CRFR2-BP antag -13.3, FAS-TE inh -1.0 and NadD block 0.2.
`O=C(Nc1ccc(Cl)c(Cl)c1)Nc1nnc(-c2ccncc2)s1` gave Myeloid diff 2 inactive, CendR NRP1 mod -35.3, CRFR2-BP antag 10.6, FAS-TE inh 4.8, NadD block 60.9* and NadD conf 9.2.
Screening CC(CCC(=O)NN)C1CCC2C3CCC4CC(O)CCC4(C)C3CCC12C (stereo not given) returned Myeloid diff 2 inactive, CendR NRP1 mod 6.2, CRFR2-BP antag -19.7, FAS-TE inh 5.5, NadD block 37.9* and NadD conf 6.3.
For OCCCn1c(C2CCCN2c2nc(-c3ccc(F)cc3)cs2)nc2cc(Cl)c(N3CCCCC3)cc21 (stereo not given) the results were Myeloid diff 2 inactive, CendR NRP1 mod -25.5, CRFR2-BP antag 3.8, FAS-TE inh 8.3, NadD block 32.6* and NadD conf 5.1.
`COc1ccc(OC)c(S(=O)(=O)Nc2cccc(O)c2)c1` gave Myeloid diff 2 inactive, CendR NRP1 mod -14.5, CRFR2-BP antag 3.7, FAS-TE inh -3.3 and NadD block -3.8.
O=C(Nc1nnc(-c2ccccc2F)s1)C1CCN(S(=O)(=O)c2ccc(Cl)cc2)CC1 was read as Myeloid diff 2 inactive, CendR NRP1 mod 5.2, CRFR2-BP antag -20.7, FAS-TE inh -1.7 and NadD block 16.4.
`CCCCCCCCNS(=O)(=O)CCNCc1ccco1` gave Myeloid diff 2 inactive, CendR NRP1 mod 3.5, CRFR2-BP antag -0.3, FAS-TE inh -1.4 and NadD block -10.5.
CCOC(=O)C1=C(C)N=c2sc(=Cc3cc(Cl)c(OCC(=O)O)c(OC)c3)c(=O)n2C1c1ccccc1Cl (stereo not given) was read as Myeloid diff 2 active, CendR NRP1 mod -118.3, FAS-TE inh 42.0, NadD block 30.3* and NadD conf 22.8.
O=C(COC(=O)c1cc(=O)[nH]c2ccccc12)Nc1nc(-c2ccc(F)cc2)cs1 was read as Myeloid diff 2 inactive, CendR NRP1 mod 3.9, CRFR2-BP antag -2.6, FAS-TE inh 14.5 and NadD block 20.5.
Screening CCOc1ccc(-n2c(SCC(=O)Nc3ccc(C(=O)O)cc3)nc3ccccc3c2=O)cc1 returned Myeloid diff 2 inactive, CendR NRP1 mod -19.6, CRFR2-BP antag -0.3, FAS-TE inh -3.7 and NadD block -3.9.
Screening C=CCn1c(=NC(=O)c2ccc(S(=O)(=O)N3CCc4ccccc4C3)cc2)sc2cc(S(N)(=O)=O)ccc21 returned Myeloid diff 2 inconclusive, CendR NRP1 mod -7.8, CRFR2-BP antag -4.8, FAS-TE inh 24.7, NadD block 32.2* and NadD conf -4.2.
